A selection: hits, their analogues and other compounds. The true share with any hit is near 3.1%.
PLK1 PBD inh – inhibitors of human PLK1 polo-box domain binding | P53350 | Plk1 PBD binding of FITC phosphopeptide, fluorescence polarization | Potency, µM, usual class: inhibitors | 360,000 compounds, 2.8% hits | AID 720504; also: series mostly up to about 57 µM; nearly all actives have a fitted effect of over 65% in size
uPA surface inh – blocks generation of uPA at the cell surface. Potency, µM (titrated, usually from 38.3 µM), actives largely listed as inhibitors. 330,000 compounds, 0.31% hits. AID 540303. cell surface uPA generation assay, qHTS; active = well fitted inhibition curve with a large enough effect; inconclusive = small, poorly fitted or top-dose-only effect; inactive = no such curve, though single readings can be large or run the other way; tested in mouse RAW 264.7 cells; also: nearly all actives have a fitted effect of over 55% in size
VDR inh – blocks the human vitamin D receptor. VDR-SRC2-3 peptide fluorescence polarization, 2 h. Potency, µM, actives largely listed as inhibitors. 400,000 compounds, 0.93% hits. AID 504847
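Fluorescence polarization assay of small-molecule disruption of VDR binding to coregulator peptide SRC2-3. Compounds and controls pin-transferred, then read after 2 h incubation at ambient room temperature.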
PTAP TSG101 blk – blocks PTAP/TSG101 interaction to inhibit HIV-1 budding. Q99816. Fluorescence polarization, FITC-PTAP peptide / Tsg101 binding. Potency, µM (doses to about 115 µM), usual class: inhibitors. 340,000 tested, under 10 active. AID 493005; active = well fitted inhibition curve with a large enough effect in the main read-out, with a control signal flat, not every such curve was filed as active; inconclusive = small, poorly fitted or top-dose-only effect, or effect the other way, or a change in a side signal; inactive = no such curve, though single readings can be large or run the other way
Target sequence (Q99816 whole entry, looked up): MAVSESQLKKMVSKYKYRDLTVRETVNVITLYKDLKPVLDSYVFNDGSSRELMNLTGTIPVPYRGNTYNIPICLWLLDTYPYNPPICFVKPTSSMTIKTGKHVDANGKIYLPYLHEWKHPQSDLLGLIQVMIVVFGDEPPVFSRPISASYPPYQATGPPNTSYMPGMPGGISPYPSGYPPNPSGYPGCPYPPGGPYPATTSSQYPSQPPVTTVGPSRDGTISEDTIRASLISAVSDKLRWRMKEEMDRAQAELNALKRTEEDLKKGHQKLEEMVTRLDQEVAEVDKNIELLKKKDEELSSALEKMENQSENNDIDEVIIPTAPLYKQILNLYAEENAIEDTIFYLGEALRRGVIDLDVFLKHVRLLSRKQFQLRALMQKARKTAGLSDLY
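Compounds were pin-transferred onto Tsg101 binding domain (10 uM final) in HEPES pH 7.5 buffer, then FITC-PTAP peptide was added at 50 nM final. After 20 min at RT, polarization reported peptide displacement across a qHTS concentration series.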
TSHR antagonist – antagonists of human thyroid stimulating hormone receptor. 330,000 compounds, 0.2% hits. activity change, negative = inhibition, % at 11.5 µM. TSHR-expressing cells, TSH-stimulated cAMP HTRF, 2 h; active compounds read low;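 active = activity change below a set negative limit, meaning inhibition stronger than a set level, cut at about -70% in these data; inconclusive = activity change between two set negative limits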
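Inhibition of cAMP made by TSHR-expressing cells under TSH stimulation (4nM final, EC80; 2 h, 37 deg C) is quantified with a one-step lysis HTRF kit, anti-cAMP cryptate versus cAMP-d2.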
USP1 UbRho – blocks human USP1/UAF1 cleavage of Ub-Rhodamine. shares compounds with VDR inh. Ub-Rhodamine cleavage, fluorescence kinetic read. Potency, µM (top dose mostly 114 µM), actives largely listed as inhibitors. 50 compounds, 50% hits. AID 540327
VDR confirm – inhibits human vitamin D receptor, primary hit validation | Potency, µM, most hits filed as inhibitors | VDR-coactivator inhibition assay, qHTS confirmation | 840 compounds, 89% hits | AID 602199 | shares compounds with VDR inh
VDR FP – confirmation of human VDR-coactivator binding inhibitors, fluorescein label | VDR-coactivator binding, fluorescein fluorescence polarization | shares compounds with VDR inh | 840 compounds, 48% hits | Potency, µM (series often up to 57.1 µM), hits mostly inhibitors
VDR bla reporter – confirmation of human vitamin D receptor inhibitors in reporter cells. 840 compounds, 23% hits. VDR beta-lactamase reporter cells, FRET ratio; cells co-treated with VDR agonist LG190178. Potency, µM (series often up to 46.1 µM), hits mostly inhibitors. shares compounds with VDR inh
VDR cytotox – counter-screen for vitamin D receptor inhibitors: cytotoxicity; shares compounds with VDR inh; cytotoxicity counter-screen, cell viability, qHTS; Potency, µM (titrated, usually from 48.3 µM), usual class: cytotoxic; 840 compounds, 18% hits; also: nearly all actives have a fitted effect of over 75% in size
A number is an active result; 0 = inactive; ? = inconclusive; - = not tested or not shown. Unless noted, calls follow the shape of the dose curve; as a rule, active = well fitted curve in the direction sought with a large enough effect; inconclusive = small, poorly fitted or top-dose-only effect, or another doubt; inactive = no such curve, though single readings can be large; an effect the other way counts as inactive or inconclusive.

SMILES	PLK1 PBD inh	uPA surface inh	VDR inh	PTAP TSG101 blk	TSHR antagonist	VDR confirm	VDR FP	VDR bla reporter	VDR cytotox	others
Cc1ccc(C2=C(O)c3ccccc3C(=O)C2=O)cc1	0	0	0	0	0	-	-	-	-
CC1(C(=O)NCc2ccc(F)c(F)c2)Cc2c(-c3cccc(C(F)(F)F)c3)ccnc2O1 (centres undefined)	0	-	-	-	-	-	-	-	-
CCOc1cc(/C=C\c2[nH]c(=O)[nH]c(=O)c2[N+](=O)[O-])ccc1OC(C)CC (centres undefined)	0	-	11µM	0	0	8.4	0	?	0
CC1=NNC(=O)/C1=C\c1cn(-c2ccccc2)nc1-c1cccs1	2.67µM	?	10µM	0	0	3.77	?	16.4µM	9.2µM
CCc1ccc(S(=O)(=O)Nc2ccc(O)c3ccccc23)cc1	?	0	?	0	0	2.99	8.91µM	?	?
Cc1ccc(SC2=NS(=O)(=O)c3ccccc32)c(C)c1	-	-	35µM	-	-	7.1	8.9µM	?	21µM
O=C(Cc1ccccc1Cl)NC1(O)C(=O)c2ccccc2C1=O	0	0	50.1µM	0	0	10.6	0	0	0
Cc1ccc(NS(=O)(=O)c2ccc(-c3cc(C)no3)cc2)c(Br)c1	-	-	0	-	-	-	-	-	-
CCOC(=O)c1csc(NC(=O)CSc2nnnn2-c2ccc(OC)cc2)n1	0	0	0	0	0	-	-	-	-
CCc1ccc(NC(=O)Cn2c(=O)ccc3cc(S(=O)(=O)N4CCCC4)ccc32)cc1	-	-	0	-	-	-	-	-	-
O=C(CSc1nc(=O)[nH]c2c1CCCC2)NCc1ccc(F)cc1	-	-	0	-	-	-	-	-	-
COc1ccc(/C=C2\SC(=O)NC2=S)cc1OC	27µM	0	10µM	0	0	3	0	0	0
S=c1nc(-c2ccco2)[nH][nH]1	0	0	0	0	0	-	-	-	-
Cc1ccc(O)c(NC(=O)CCS(=O)(=O)c2nc(-c3cccs3)cc(C(F)(F)F)n2)c1	-	-	20µM	-	-	4.5	7.9µM	?	?
O=C(CCS(=O)(=O)c1nc(-c2cccs2)cc(C(F)(F)F)n1)Nc1ccc(Br)cc1	-	-	14µM	-	-	3.5	4µM	?	?
COc1ccc(/C=C/c2nc(C#N)c(NC3CCCCC3)o2)cc1OC	-	-	0	-	-	-	-	-	-
COc1ccc(C(=O)NCC(c2cccnc2)N2CCc3ccccc32)cc1 (centres undefined)	-	-	0	-	-	-	-	-	-
Cc1cc2nc(CN(C)C(=O)C3CCC(=O)N(C4CCCC4)C3)[nH]c2cc1C (centres undefined)	0	-	-	-	-	-	-	-	-
CC(C)(C)NS(=O)(=O)c1ccc(CCC(=O)NCc2ccco2)cc1	0	0	0	0	0	-	-	-	-
C=CCN(CC=C)C(=O)C[n+]1ccc(C(N)=O)cc1	0	0	0	0	0	-	-	-	-
Cn1c(=S)[nH]c2cccnc21	0	0	0	0	0	-	-	-	-
CC1CC(C)CN(C(=O)c2nn(C)c3c2CSc2ccccc2-3)C1 (centres undefined)	0	0	0	0	0	-	-	-	-
COc1ccc2c(c1OC)C(Cc1ccccc1)N1CCc3cc4c(cc3C1=C2)OCO4 (centres undefined)	-	-	31.6µM	-	-	-	-	-	-	USP1 UbRho=41.8µM
CCS(=O)(=O)c1c(S(=O)(=O)CC)c2cc(C(C)(C)C)ccn2c1C(=O)c1ccc(F)cc1	-	-	0	-	-	-	-	-	-
CC(=O)Nc1ccc(C2=NNC(=Nc3cccc(S(=O)(=O)N(C)C)c3)SC2)cc1	19µM	0	?	0	0	13	13µM	?	?
COC(=O)[C@H](CCSC)NC(=O)c1cc2c(cn1)[nH]c1ccccc12	2.99µM	0	25.1µM	0	0	7.52	?	0	0
